Data as given in the supplement of paper PMC10681739.

What was measured:
ETS1 = target: T1, ETS1 (UniProt P14921); assay: ETS1 binding intensity (PBM fluorescence), ETS1 alone (arbitrary fluorescence units); higher = stronger binding; conditions: ETS1 concentration 1 nM; RUNX1 concentration 0 nM
T1 sequence: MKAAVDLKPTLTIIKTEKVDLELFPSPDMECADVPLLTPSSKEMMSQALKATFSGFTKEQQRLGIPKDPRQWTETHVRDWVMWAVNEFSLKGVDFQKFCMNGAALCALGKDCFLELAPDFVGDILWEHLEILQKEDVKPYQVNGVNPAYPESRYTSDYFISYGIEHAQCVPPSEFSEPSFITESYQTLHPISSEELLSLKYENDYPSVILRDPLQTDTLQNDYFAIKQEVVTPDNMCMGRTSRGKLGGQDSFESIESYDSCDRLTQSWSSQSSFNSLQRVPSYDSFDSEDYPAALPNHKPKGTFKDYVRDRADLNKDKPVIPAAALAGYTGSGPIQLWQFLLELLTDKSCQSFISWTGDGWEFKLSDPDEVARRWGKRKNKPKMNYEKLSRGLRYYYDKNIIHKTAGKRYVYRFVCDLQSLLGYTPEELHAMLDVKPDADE

RUNX1 [1] = target: RUNX1 (UniProt Q01196); assay: RUNX1 binding intensity (PBM fluorescence), RUNX1 alone (arbitrary fluorescence units); higher = stronger binding; conditions: RUNX1 concentration 2 nM; ETS1 concentration 0 nM
RUNX1, sequence (Q01196 whole entry): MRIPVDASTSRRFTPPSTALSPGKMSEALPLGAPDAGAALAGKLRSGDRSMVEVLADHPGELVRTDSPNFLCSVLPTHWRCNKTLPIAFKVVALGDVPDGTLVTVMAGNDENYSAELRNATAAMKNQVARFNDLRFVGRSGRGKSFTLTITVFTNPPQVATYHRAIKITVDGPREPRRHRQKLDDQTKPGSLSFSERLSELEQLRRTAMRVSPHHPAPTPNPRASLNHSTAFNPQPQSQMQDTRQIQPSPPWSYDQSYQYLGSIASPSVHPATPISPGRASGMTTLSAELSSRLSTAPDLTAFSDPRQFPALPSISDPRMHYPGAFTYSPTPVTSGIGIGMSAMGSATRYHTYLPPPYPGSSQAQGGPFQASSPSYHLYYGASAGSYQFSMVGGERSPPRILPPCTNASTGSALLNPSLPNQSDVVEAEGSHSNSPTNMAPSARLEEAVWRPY
Description: (§1)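 Cooperative gcPBM on 36-bp genomic probes with neighbouring ETS1 and RUNX1 sites. Recombinant human RUNX1 (2 nM) was incubated alone or with ETS1 (25 nM) and detected with anti-RUNX1 antibody plus Alexa488 secondary. Values are medians over 4 replicate spots; the RUNX1+ETS1 data were normalised to the RUNX1-only data. The probes sit in constant array flanks that are not printed.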

RUNX1 [2] = target: RUNX1 (UniProt Q01196); assay: RUNX1 binding intensity (PBM fluorescence) in presence of ETS1, normalised to RUNX1-only experiment (arbitrary fluorescence units); higher = stronger binding; conditions: RUNX1 concentration 2 nM; ETS1 concentration 25 nM
Description: as §1
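Wherever RUNX1 binding intensity (PBM fluorescence) in presence of ETS1, normalised to RUNX1-only experiment is given: Full-length recombinant human ETS1 or RUNX1 bound to double-stranded 36-bp genomic probes on microarrays, detected by protein-specific primary antibody and Alexa488 secondary, spot fluorescence as median of four replicate spots.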
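Wherever RUNX1 binding intensity (PBM fluorescence), RUNX1 alone is given: Full-length recombinant human RUNX1 bound to double-stranded 36-bp genomic probes on a high-density microarray, scored as Alexa488 fluorescence per spot via anti-RUNX1 antibody, median of four replicate spots.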

| Sequence | ETS1 binding intensity (ETS1) | RUNX1 binding intensity (RUNX1 [1]) | RUNX1 binding intensity (RUNX1 [2]) |
| --- | --- | --- | --- |
| CATTTCAGTCCAGGATGTGGGTGCACACACCGCTTC | 1610 | 798 | 1430 |
| TGGTTAGGGAGAGGGGGATGTGGTTAGGGTGAGGGA | 530 | 1110 | 1140 |
| AGCGACAGCGGATGCTCTCTGGCCGCAACATTCTTT | 880 | 769 | 1080 |
| GGGTCTCCAGGAAGCCACTCACCACAAACTTTGACA | 482 | 1080 | 1480 |
| GCTGGTATGGCAGGAAGTTTCTCACCACAGTATACT | 3540 | 780 | 1160 |
| AGCCTACATCCTGCACTGCTTAACCACAGCCCGCCT | 509 | 1960 | 5470 |
| GAAAAATGAAGTTTCCGCAGTAACCACAACACAGCC | 556 | 1350 | 2620 |
| AGCCCGCCGGAAACTAGCGTCACCGCGCCAAGGTTC | 1440 | 691 | 1160 |
| CCTGCAGCAACAGGATGTGGTTTGAAAGGATGAAAG | 7250 | 778 | 6460 |
| AGTCTCGTTTCCTGTGCGCTGTGGCCACCTGGCAGC | 1110 | 716 | 1790 |
| CCTGACTTCCTCCTCCCCCTCCCGCCACAATTCCGC | 1240 | 1620 | 2880 |
| GATTGTTATGTCCGGAAACCGCTTATCAGAGCCCTG | 2870 | 861 | 1590 |
| TTCAGGTGACTTCCGGCCGGACCGCTGAGGACGCGG | 9020 | 684 | 1630 |
| GCCAACAGGAAGCTGGAAGCCAACCGCACTGTGTGC | 1190 | 899 | 1670 |
| CTCAGGGTACCAGGATGTGGTTTAGCTTAGGGGTGG | 1840 | 980 | 2310 |
| GCGGAGGCGGAAGTCGTGCTGCTGCTGACCACGGCT | 2560 | 741 | 1370 |
| GTTAGCGTGATCGGAGGATGTGGTTTTCCTCCCTCT | 1440 | 942 | 1930 |
| GCCGGAAGCCACGCAGGGCCACGTCTGCGGTTCTGA | 976 | 826 | 1220 |
| AGCTCCACCGGAAACGGCCTGGCCGCAGCCAATCAG | 7110 | 806 | 2450 |
| GAGCGCAGGACGGAAGCTCGGTGCGGGTGCGGCCTC | 964 | 702 | 917 |
| TTGAATATGAAAGGAAGTGGTTAGGTGATGTGTTCT | 2370 | 826 | 1350 |

| Sequence | ETS1 binding intensity (ETS1) | RUNX1 binding intensity (RUNX1 [1]) | RUNX1 binding intensity (RUNX1 [2]) |
| --- | --- | --- | --- |
| TTACACAACAGGAAACTATGTTTAGCGGTTAATCCA | 2490 | 885 | 1580 |
| AAACCAGAGAGGAAGTGGCACCACATGGCCAGACTG | 2030 | 755 | 1140 |
| TATCTCCTATCTCCAGGAAGTGGTTAGCCCTAGGAG | 3210 | 811 | 1870 |
| GACAAAACACAGAAAGGAAGTGGTCAACTATTGCAC | 2510 | 835 | 1600 |
| CGAGATCCTGGCCACGGATGCGGTGGCCGCGCCTCT | 414 | 795 | 975 |
| GTGGCGAAAGTGCGGATGCGAAACCGCTGGCTCGGC | 587 | 782 | 881 |
| TTTCTGACACTCTCAGGATGTGGGTTTTCACACTGT | 1190 | 828 | 1320 |
| CCATGCACAACAGGATGTGGTTAGACAGTCAAAATT | 6700 | 875 | 11900 |
| CGAAAGTGACCGGAAGTAACCGCCGGGCCAAGATGG | 17800 | 795 | 1530 |
| AGCAGGTATACCACTTCCTGTGGTTATCATTTGAGG | 2330 | 966 | 6540 |
| GACAGCAACTCCACTTCCTGTGGGCGAGGGCCCTGT | 1850 | 835 | 1790 |
| CGCCGAACTTCCGGCAGTAAATTCCGTGGTTTCCCT | 2800 | 911 | 2400 |
| CTCTGGCAGGAAGCTCTGAGGGCTAAACCACAAAAA | 1110 | 989 | 1820 |
| TCCTATATACTTCCGTTTGCCTCGCGGTTTCTTTCT | 1300 | 2730 | 4520 |
| GGAGGTGGGGAGGAAGTTCTGAAACCACACACATTT | 749 | 891 | 1090 |
| TTCAACAGGATATTGCTTTGTTACCACAGGCCCTTT | 1590 | 946 | 1490 |
| AGTTGGTTCCTTCCGGTGGGTTTGTGGGTTTGGGGT | 1420 | 870 | 2390 |
| TACTACTTACCAGCAGGATGTGGTCCCTGCCCACTG | 3230 | 809 | 1250 |
| TGAGCACAGTATTTCCTGTGGTTTCTATTGCATTTC | 1010 | 1090 | 3540 |
| ATAGTCTCTTCCTGTGTTGCAAACCACAGGTCCACC | 743 | 1050 | 2300 |
| AATGAAGGAGGGGCAGGATGTGGTCTTGGTGAATCA | 2520 | 746 | 1440 |

| Sequence | ETS1 binding intensity (ETS1) | RUNX1 binding intensity (RUNX1 [1]) | RUNX1 binding intensity (RUNX1 [2]) |
| --- | --- | --- | --- |
| TCTCTATGGTTTCCGTTGGGTGTGTGGTTTTTTTGT | 579 | 1130 | 2050 |
| TTGCCATTCCAGGAAATGAGCTTACCACATTGACTG | 1980 | 798 | 1070 |
| GGAAAAGGAAGTGGCTTTGACTTGCGGGCAGGGAGA | 1020 | 733 | 2560 |
| ACTGAACAAACCGGATGTGGTTGCCACCTGCAATCT | 19800 | 848 | 21800 |
| GACTATGTGCTTCCGGTCTCCAATACCGCAGGAGGG | 4950 | 981 | 2690 |
| TGCAGCTTCCTGTCTGAGGCTTTGTGGTCCTTTCAT | 753 | 862 | 2480 |
| TGGCAGCCACATCCTGCCTGTGGCTAGGTCAACCCA | 1220 | 794 | 3730 |
| GGTTTAACGTTTCCGGTTTGTGGCTAGTTTCTTGTC | 7540 | 1060 | 3520 |
| TCGGCGGATATGAAAAAAAGTCCGTGGTCACGTGCA | 475 | 730 | 877 |
| CCGCCACCGGAAGCGCCCTCCTAATCCCCGCAGCGC | 6290 | 978 | 1920 |
| AATTGAGACAGGAAATGTTGGTTTGTGGTCAGGCAC | 5020 | 1170 | 3130 |
| GCTCCCGGATGTTCTGGGGATCTGCGGCCGCCTGGC | 1300 | 751 | 1320 |
| CCCAGCCCTGCTGCCGGATGTGGTGAGGCCCAGGTG | 5030 | 768 | 5400 |
| CTCTCACTTCCCGTGTGAGAAAAACCACAGAAAAGC | 651 | 1890 | 4200 |
| TGAAGCAGGCGGAAGTGCTGTGGTTTCTGGCGACTG | 4090 | 939 | 2830 |
| AGTGCAGAGTGGACAGGATGTGGTGGAGGTGAGAGA | 5690 | 723 | 1500 |
| GAAGTGTGCTCTTCCGGTACCTGCGGTTCGTTGCGC | 1770 | 808 | 2670 |
| ACTTACAAAGGAAGTGACAGAACCACAGAAAAGACC | 1230 | 732 | 1240 |
| GGACCGGTGTCTGGCGGATGCGGTCGTGAAGATAGG | 1200 | 710 | 1130 |
| AGCTGCATTTCCGGGCAGGCAATGAAACCACAGAGT | 1100 | 918 | 2370 |
